# Measurements reported in PubChem BioAssay (NCATS).
# Records with an inconclusive call do not appear. The source made the active and inactive calls. The call rests on the fitted dose curve; in most records, active means well fitted inhibition curve with a large enough effect; inconclusive means small, poorly fitted or top-dose-only effect; inactive means flat fitted curve, though single readings scatter.
# Target: Luciferin 4-monooxygenase (Photinus pyralis) (UniProt P08659)
# Test: Biochemical firefly luciferase enzyme assay for NPC (AID 624030); further: nearly all actives have a fitted effect of over 70% in size;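 on activity change, negative = inhibition: 0% = DMSO and -100% = full luciferase inhibition by PTC124 control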
# Conditions: purified P. pyralis luciferase, luminescence, 5 min; series mostly up to 58.6 µM; activity change, negative = inhibition: at the top concentration
# Text: Charcot-Marie-Tooth-Association [CMTA] National Center for Advancing Translational Sciences [NCATS] Charcot-Marie-Tooth (CMT) disease was first characterized by Jean-Martin Charcot and Pierre Marie in France and, independently, by Howard Henry Tooth in England in 1886. CMT is one of the most common inherited neurological diseases, affecting approximately 1 in 2,500 Americans. […] The most prevalent type of CMT is known as CMT1A and caused by a duplication of the PMP22 gene which leads to over-expression of this protein. PMP22 is a glycosylated intrinsic membrane protein accounting for 2-5% of the myelin protein content, and its over-expression results in demyelination and subsequently axonal loss. A pair of cellular transcription-based assays was developed in the S16 rat Schwann cell lines (Hai, M., et al., 2002) stably transfected with orthogonal reporters - firefly luciferase (Fluc) and beta-lactamase (beta-Lac) - whose expression is driven by an intronic regulatory element of the PMP22 gene (Jones, E.A., et al., 2011) to recapitulate endogenous expression of PMP22. A comprehensive library of approved drugs, the NCGC Pharmaceutical Collection (Huang, R., et al., 2011), was screened in the cross-validating platform of the orthogonal reporter assays to identify drug modulators inhibitory towards PMP22 expression. A set of counter-screens was devised to address non-specific activity of the library. An ATP-dependent CellTiter-Glo assay (developed by Promega Corp) was utilized to control cell viability. In addition, biochemical Fluc enzyme assay was performed to assess direct inhibition of the Fluc enzymatic activity. References Hai, M., Muja, N., DeVries, G.H., Quarles, R.H. and Patel, P.I. Comparative analysis of Schwann cell lines as model systems for myelin gene transcription studies. J Neurosci Res, 2002. 69(4): pp 497-508 Huang, R., Southall, N., Wang, Y., Yasgar A., Shinn P., Jadhav, A. , Nguyen, D.-T. and Austin, C.P., The NCGC pharmaceutical collection: a comprehensive resource of clinically approved drugs enabling repurposing and chemical genomics. Sci Transl Med, 2011. 3(80): p. 80ps16.
# Compounds were transferred to the plates in 23nl, and one microliter/well luciferase enzyme-buffer solution (10 nM P. pyralis luciferase and 50 mM Tris Acetate final concentrations) was dispensed yielding a final reaction volume of […]. Luciferase luminescence was measured by a ViewLux plate reader within 5 minutes of enzyme-buffer addition. The % activity was determined by normalizing to the average readings of PTC124 (a positive control) relative to DMSO (0% Activity). The concentration-effect curves were then classified based on curve quality (r2), response magnitude and degree of measured activity.
# Potency means the concentration at half of the fitted maximal effect.
# Sequence of Luciferin 4-monooxygenase (Photinus pyralis) (P08659 whole entry, looked up): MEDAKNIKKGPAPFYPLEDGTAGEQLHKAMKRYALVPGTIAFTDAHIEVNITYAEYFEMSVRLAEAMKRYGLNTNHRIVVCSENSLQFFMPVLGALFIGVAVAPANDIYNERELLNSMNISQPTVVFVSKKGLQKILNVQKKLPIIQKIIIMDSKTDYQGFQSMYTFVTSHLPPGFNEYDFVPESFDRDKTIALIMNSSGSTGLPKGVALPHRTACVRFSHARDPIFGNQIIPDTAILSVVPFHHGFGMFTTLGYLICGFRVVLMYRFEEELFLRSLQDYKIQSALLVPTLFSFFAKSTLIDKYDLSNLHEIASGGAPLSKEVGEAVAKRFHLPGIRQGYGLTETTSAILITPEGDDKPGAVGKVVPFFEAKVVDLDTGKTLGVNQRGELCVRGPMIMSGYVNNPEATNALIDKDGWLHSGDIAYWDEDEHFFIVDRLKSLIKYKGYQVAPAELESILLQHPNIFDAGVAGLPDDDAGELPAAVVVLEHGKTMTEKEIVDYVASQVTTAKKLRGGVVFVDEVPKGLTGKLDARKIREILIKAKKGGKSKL
SMILES,"activity change, negative = inhibition",Potency
CC(COc1ccccc1)NN (stereo not given),-4.1% (inactive),–
CCOC(=O)c1ccc(NC(=O)CN2CCCCC2)cc1,-14% (inactive),–
C[N+]1(C)CCC(OC(=O)C(O)(c2ccccc2)C2CCCC2)C1 (stereo not given),1.26% (inactive),–
CCCCCC[C@@H](CCC)C(=O)O,-11.4% (inactive),–
CC(=O)OCC(=O)Nc1cc(C#N)cc(NC(=O)COC(C)=O)c1Cl,-0.901% (inactive),–
CC(NCCC(c1ccccc1)c1ccccc1)c1ccccc1 (stereo not given),9.54% (inactive),–
CCNC(=O)NCCCOc1cccc(CN2CCCCC2)c1,-0.531% (inactive),–
CC(=O)OC/C=C(C)/C=C/C=C(C)/C=C/C1=C(C)CCCC1(C)C,0.227% (inactive),–
C[C@H](CN1CCCC1)C(=O)c1ccc(C(F)(F)F)cc1,0.532% (inactive),–
O=C1OC2(c3ccccc31)c1cc(I)c(O)c(I)c1Oc1c2cc(I)c(O)c1I,–,14.4 µM (active)
C[N+]1(CC2COC(c3ccccc3)(c3ccccc3)O2)CCCCC1 (stereo not given),-1.39% (inactive),–
C1=CC2C3C=CC(C3)C2C1 (stereo not given),-3.03% [at 123 µM] (inactive),–
CCOc1ccc(NS(=O)(=O)c2ccc(N)cc2)nn1,-4.84% (inactive),–
O=[N+]([O-])c1nccn1CO[C@@H](CO)[C@H](O)CO,0.623% (inactive),–
O=C(CCCCCCCCC#CI)Oc1ccccc1,-8.24% (inactive),–
CCCN(CCC)C(=O)C(CCC(=O)OCCCN1CCN(CCOC(=O)Cc2c(C)n(C(=O)c3ccc(Cl)cc3)c3ccc(OC)cc23)CC1)NC(=O)c1ccccc1 (stereo not given),-3.46% (inactive),–
O=C1NCCN1CCN1CCC(c2cn(-c3ccc(F)cc3)c3ccc(Cl)cc23)CC1,–,inactive
O=C(O)CNC(=O)CNC(=O)CNC(=O)CSC(=O)c1ccccc1,-0.007% (inactive),–
CCCc1c2oc(C(=O)O)cc(=O)c2cc2c(=O)cc(C(=O)O)n(CC)c12,-5.19% (inactive),–
CN(C)C(=O)CNC(=O)Cc1ccccc1,-1.54% (inactive),–

SMILES,"activity change, negative = inhibition",Potency
COc1cc(C=O)ccc1O,-0.364% (inactive),–
C1N2CN3CN1CN(C2)C3,3.4% (inactive),–
CCCCNc1ccc(C(=O)OCCN(CC)CC)cc1,0.207% (inactive),–
Cc1ccc2c(Cl)cc(Cl)c(O)c2n1,-10.1% (inactive),–
Brc1ccccc1-c1ccccc1,-0.238% [at 123 µM] (inactive),–
O=C(c1ccccc1)c1ccccc1,-2.66% (inactive),–
Nc1ccc2cc3ccc(N)cc3nc2c1,-7.48% (inactive),–
CC(C)(C)C(=O)OCOC(=O)C1N2C(=O)CC2S(=O)(=O)C1(C)C (stereo not given),-2.43% (inactive),–
NCC(=O)O,-3.01% (inactive),–
Cc1cc(C(C)(C)C)c(O)c(C(C)(C)C)c1,-2.78% (inactive),–
OC(CCCN1CCCCC1)(c1ccccc1)c1ccccc1,-1.32% (inactive),–
CCN1CCN(c2cc(-c3ccc(F)cc3)c3c(n2)CCCCCC3)CC1,-0.548% (inactive),–
O=C(CCC1CCN(Cc2ccccc2)CC1)c1ccc2c(c1)NCCCC2,1.25% (inactive),–
OCc1cccnc1,-1.71% (inactive),–
NC(N)=NCCCCN=C(N)N,-5.05% (inactive),–
C[N+](C)(C)CCO,–,inactive
CCCCCCCCCCCC[N+](C)(C)Cc1ccccc1,14.6% (inactive),–
CO[C@@]1(NC(=O)CSC[C@@H](N)C(=O)O)C(=O)N2C(C(=O)O)=C(CSc3nnnn3C)CS[C@@H]21,-9.39% (inactive),–
Nc1c2ccccc2nc2ccccc12,4.62% (inactive),–
Oc1ccccc1,2.39% (inactive),–
